Source: PubChem BioAssay (National Center for Advancing Translational Sciences (NCATS))
Abeta rescue: A-beta toxicity reversal in yeast | yeast expressing A-beta42, growth rescue, OD600, 48 h; response scale: 0% DMSO, 100% iron-clioquinol control | Potency, µM (top dose mostly 46.1 µM), most hits filed as activators | hit rate 0.063% among 410,000; note: nearly all actives have a fitted effect of over 55% in size
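Yeast growth medium received pinned compounds, then yeast cells expressing toxic A-beta were added; plates incubated at 30 C for 48 hr. Growth read as absorbance at 600 nm, normalized to DMSO and equimolar FeCl3 plus clioquinol controls.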
TDP-43 yeast inh: rescues yeast growth from TDP-43 toxicity. TDP-43 expressing yeast growth rescue, BacTiter-Glo, 24 h. Potency, µM (doses to about 46.1 µM), for the others: top-dose growth rescue (activation), most hits filed as activators. hit rate 1.8% among 410,000; note: % of control where 0% means no effect; nearly all actives have a fitted effect of over 50% in size
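Yeast cells expressing TDP-43 under galactose induction are exposed to compounds for 24 hr at 30 deg C. BacTiter-Glo luminescence measures growth, so protective compounds score as activators.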
aSyn yeast inh: alpha-synuclein toxicity inhibition in yeast | Yeast expressing alpha-synuclein, growth rescue, BacTiter-Glo, 24 h | Potency, µM (series often up to 46.1 µM), inactives show top-dose growth rescue (activation), actives largely listed as activators | hit rate 0.14% among 370,000 | AID 652106; note: % of control where 0% means no effect; nearly all actives have a fitted effect of over 65% in size
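Readout is rescue of growth in alpha-synuclein-expressing yeast, so inhibitors of toxicity appear as activators. Growth after 24 hr at 30 deg C in galactose medium is quantified by luminescence.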
FUS yeast rescue: rescues growth of FUS-expressing yeast; S. cerevisiae FUS-expressing, growth rescue, OD600, 24 h; Potency, µM (titrated, usually from 76.6 µM), usual class: activators; hit rate 0.24% among 390,000; AID 1347120;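 note: plate controls were DMSO vehicle for no effect and reference control for full effect; nearly all actives have a fitted effect of over 55% in size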
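Steps: raffinose overnight preculture; dilution to OD 0.005 in 2% galactose minimal medium; compound addition (concentration series); 24hr at 30C, 99% humidity; absorbance read at 600 nm.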
* marks the source's active call; other numbers are inactive results; i = inactive; ? = inconclusive; nt = no result given; ! = repeats disagree; [ ] = another dose, or the depositor's remark. Most compounds without a hit are left out; they make up all but 2.1% or so of the library. Calls come from the whole dose curve; as a rule, active = well fitted curve in the direction sought with a large enough effect; inconclusive = small, poorly fitted or top-dose-only effect, or another doubt; inactive = no such curve, though single readings can be large; an effect the other way counts as inactive or inconclusive. Potency is the fitted concentration of half-maximal effect.

SMILES | Abeta rescue | TDP-43 yeast inh | aSyn yeast inh | FUS yeast rescue
CCn1cc(C(=O)NCCc2ccccc2C)c(=O)c2ccc(C)nc21 | i | 0.0% | 0.2% | i
CC(C)(C)c1cnnn1-c1ccc(C(=O)CCl)cc1 | i | 8.91µM* | -9.3% | i
FC(F)(F)Oc1ccc(Cn2ccc3ccc(-c4ccc5ccn(Cc6ccc(OC(F)(F)F)cc6)c5c4)cc32)cc1 | nt | nt | nt | i
Cc1ccccc1Cn1ccc(-c2ccc3c(c2)OCO3)n1 | i | 17.8µM* | -7.6% | i
Cc1cccc(Nc2cc(C)nc3nc(Cc4ccc(Cl)cc4)nn23)c1 | i | ? | nt | i
Cc1ccc(-c2ccc(CN3C(C)C(=O)N(Cc4cn(Cc5ccco5)nn4)CCS3(=O)=O)cc2)c(C)c1 (stereo not given) | i | 35.5µM* | ? | ?
COc1ccc(C=C2CS(=O)(=O)CC(=Cc3ccc(OC)cc3)C2=O)cc1 | i | ? | 12.6µM* | i
C[C@H](NC(=O)OC(C)(C)C)C(=O)N/N=C/C1=Cc2ccccc2OC1 | i | 8.2% | -3.5% | i
O=C(Cc1ccc(F)cc1)c1ccc(O)cc1O | i | 12.6µM* | 6.9% | i
O=C(C1CCCCC1)N1CCN=C1SCc1cccnc1 | i | ? | 1.7% | i
COc1ccccc1/C=N/NC(=O)c1ccccc1Cl | i | -9.3% | -1.5% | i
CCN(CC)c1nc(C#N)nc(N2CCOCC2)n1 | nt | nt | 4.2% | nt
COc1cc(OC)c(/C=C/c2nccc3ccccc23)c(OC)c1 | nt | nt | -9.5% | nt
Cc1cccc2c(/C=C/c3ccc(N(C)C)cc3)ccnc12 | nt | nt | -3.2% | nt
CCCOc1ccccc1N/C(N)=N/c1nc(C)cc(C)n1 | i | -23.2% | -7.6% | i
O=C(Nc1cccc(OC(=O)c2ccc(Br)o2)c1)c1ccccc1 | i | 22.4µM* | -6.6% | i
CCCCCCCCCCOC(=O)Cn1c(COc2ccccc2C)[n+](C)c2ccccc21 | i | nt | -51.9% | 39.8µM*
COc1ccccc1N1CCN(C(=O)Nc2ccc([N+](=O)[O-])cc2)CC1 | i | 14.1µM* | 6.1% | i
O=C(COc1ccccc1Cl)Nc1cccc(S(=O)(=O)N2CCCC2)c1 | i | 17.8µM* | 12.8% | i
Cc1ccc(NC(=S)c2ccncc2)cc1 | nt | 19.4% | 2.0% | i
Cc1ccc(N(CC(=O)N2CCN(c3ccc(Cl)cc3)CC2)S(=O)(=O)c2c(C)nn(C)c2C)cc1 | i | 22.0% | nt | i
NC(=O)C1CCN(S(=O)(=O)c2ccc(N3CCCCS3(=O)=O)cc2)CC1 | i | -5.9% | nt | i
O=[N+]([O-])c1ccc(N2CCc3ccccc3C2)nc1 | i | 12.6µM* | -4.4% | i
COc1ccc(OC)c(C2C(C(=O)c3ccc(C)o3)=C(O)C(=O)N2c2cc(C)on2)c1 (stereo not given) | i | -9.3% | 0.4% | 31.6µM*
CCC(Oc1ccccc1)C(=O)Nc1nnc(S(=O)(=O)N2CCCCC2)s1 (stereo not given) | i | 7.9% | 11.0% | ?
SMILES | Abeta rescue | TDP-43 yeast inh | aSyn yeast inh | FUS yeast rescue
O=C1C2C3C=CC(C3=C(c3ccccc3)c3ccccc3)C2C(=O)N1CCO (stereo not given) | i | 20µM* | 15.3% | i
C=C(C)CSc1nnc(-c2cc(-c3ccccc3)n[nH]2)n1N | nt | nt | nt | i
c1ccc(OCCCc2nc(-c3cccnc3)no2)cc1 | i | 11.0% | 3.2% | i
CC(=O)Nc1cccc(Oc2nc(NC(C)C)nc3cc(-c4ccccc4)sc23)c1 | i | 25.1µM* | 0.8% | ?
Cc1ccc(Cl)cc1N1CCN(C(=O)c2nn(C)c3c2CS(=O)(=O)c2ccccc2-3)CC1 | i | 7.7% | nt | ?
CCOc1ccc(N2C(=O)/C(=C\c3ccccc3OC)S(=O)(=O)C2c2cccc([N+](=O)[O-])c2)cc1 (stereo not given) | i | 11.2µM* | -52.3% | i
O=C1c2ccccc2NC(c2ccc(Cl)cc2Cl)N1Cc1ccccc1 (stereo not given) | i | 13.4% | 4.6% | i
COC(=O)c1sc(S(=O)(=O)Nc2ccc(C)cc2)c(C(=O)OC)c1C | i | 20µM* | 5.4% | i
Clc1ccccc1-c1ccc2ncnc(NCc3ccc4c(c3)OCO4)c2c1 | i | nt | nt | i
Cc1ccc(C)c(S(=O)(=O)c2c(C)cc(C)nc2Cl)c1 | i | 11.2µM* | 2.9% | i
CCCCCCCCCCN(CCCCCCCCCC)c1ccc(/C=C/c2ccnc3ccccc23)cc1 | nt | nt | -3.4% | nt
COc1cnc(-c2ccccn2)nc1Oc1ccc(F)cc1F | 22.4µM* | 19.0% | -10.6% | i
COc1ccc2sc(-c3ccc(N(C)C)cc3)c(C#CC(C)(C)O)c2c1 | i | -4.2% | -0.7% | i
O=C(NCc1ccc(F)cc1)c1cc2cccc3c2n1CCS3 | i | 14.1µM* | nt | i
COC(=O)C1=C(C)NC(C)=C(C(=O)OCC(C)C)C1c1ccccc1[N+](=O)[O-] (stereo not given) | i | 35.5µM* | -3.9% | i
CCOc1ccc(CNC(=O)Cn2ccc3cc(S(=O)(=O)N4CCCCCC4)ccc32)cc1 | i | -4.1% | 7.6% | i
C/C(=N\Nc1ccc([N+](=O)[O-])cc1)c1cccc(N)c1 | i | 14.1µM* | 3.9% | i
Cc1cc(NC(=O)c2cc(-c3ccccc3C)nc3ccccc23)no1 | i | 0.0% | 0.6% | nt
Cc1[nH]c2ccccc2c1C(=O)C(C)Sc1nc2ccccc2c(=O)n1Cc1cccnc1 (stereo not given) | nt | nt | -1.4% | nt
CCCN(C(=O)COc1cc(=O)n(CC)c2ccccc12)c1ccc(C(C)C)cc1 | i | 22.4µM* | nt | ?
O=C(/C=C/c1ccco1)NC(=S)Nc1ccccc1N1CCCC1 | ? | 22.4µM* | -0.4% | ?
O=C(OCC#CCSc1nnc(-c2cccc3ccccc23)o1)c1ccc(Cl)c(C(F)(F)F)c1 | nt | nt | nt | i
C=CCn1c(N)c(C(=O)Nc2ccc(C)c(C)c2)c2nc3ccccc3nc21 | i | 16.8% | 7.4% | i
OCc1ccc(-c2nn(Cc3ccccc3)c3ccccc23)o1 | i | 3.9% | 3.98µM* | i
Nc1c(Nc2ccccc2)c2ccccc2oc1=O | i | ? | 17.8µM* | i
Cc1sc2ncnc(NCc3cccs3)c2c1C | i | 17.8µM* | -0.6% | i
Cc1ccccc1NS(=O)(=O)c1ccc(C(=O)N2CCCC2)cc1 | i | 1.3% | -1.6% | nt
CCC(NC(=O)CCCN1C(=O)COc2ccc(C)cc21)c1ccccc1 (stereo not given) | nt | nt | nt | i
O=C(Cn1nnc(-c2ccccc2F)n1)Nc1ccc(F)cc1F | nt | nt | nt | i
O=C(c1cnn(-c2ccc(F)cc2)c1-n1cccc1)N1CCN(c2ccc(Cl)cc2)CC1 | i | 0.0% | 2.4% | i
